Reference: paper PMC5540273 (PLoS ONE, 2017)

How the values were obtained:
Conditions in all cases: concentration: 1 μM, replicates: in singlicate; n = 1
EPHA4 = tested on: EPHA4
EPHA5 = tested on: EPHA5
EPHA6 = tested on: EPHA6
EPHA7 = tested on: EPHA7
EPHA8 = tested on: EPHA8
EPHB1 = tested on: EPHB1
EPHB2 = tested on: EPHB2
EPHB3 = tested on: EPHB3
EPHB4 = tested on: EPHB4
EPHB6 = tested on: EPHB6
ERBB2 = tested on: ERBB2
ERBB3 = tested on: ERBB3
ERBB4 = tested on: ERBB4
ERK1 = tested on: T1, ERK1
T1 construct: gene MAPK3

ERK2 = tested on: T2, ERK2
T2 construct: gene MAPK1

ERK3 = tested on: T3, ERK3
T3 construct: gene MAPK6

ERK4 = tested on: T4, ERK4
T4 construct: gene MAPK4

ERK5 = tested on: T5, ERK5
T5 construct: gene MAPK7

ERK8 = tested on: T6, ERK8
T6 construct: gene MAPK15

ERN1 = tested on: ERN1
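Further: KINOMEscan kinase panel screen.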

Compound	%Inh (EPHA4) [%]	%Inh (EPHA5) [%]	%Inh (EPHA6) [%]	%Inh (EPHA7) [%]	%Inh (EPHA8) [%]	%Inh (EPHB1) [%]	%Inh (EPHB2) [%]	%Inh (EPHB3) [%]	%Inh (EPHB4) [%]	%Inh (EPHB6) [%]	%Inh (ERBB2) [%]	%Inh (ERBB3) [%]	%Inh (ERBB4) [%]	%Inh (ERK1) [%]	%Inh (ERK2) [%]	%Inh (ERK3) [%]	%Inh (ERK4) [%]	%Inh (ERK5) [%]	%Inh (ERK8) [%]	%Inh (ERN1) [%]
Cc1ccc(NC(=O)Nc2cccc(Cl)c2)cc1-c1ccc(C(=O)Nc2ccncc2)cc1 [GSK1398468]	18	0	11	3	38	26	15	4	19	0	24	0	7	0	0	7	3	0	0	0
Cc1cccc(-c2nc(Nc3cccc(C(N)=O)c3)c3ccccc3n2)n1 [GW876019]	10	0	0	3	7	9	8	15	50	0	23	50	15	0	0	22	0	0	11	17
COc1cc(Nc2nccc(N3CCC(NC(=O)Nc4cc(C)ccc4C)C3)n2)cc(OC)c1OC (stereo not drawn) [GSK1379762]	26	0	18	25	33	12	0	16	4	89	11	0	0	9	0	5	4	0	41	15
Cc1cccc(-c2nc(-c3ccc(S(C)(=O)=O)cc3)sc2-c2ccnc(NCCc3ccccc3)c2)c1	0	0	15	0	0	0	10	0	0	0	0	3	0	0	0	19	7	5	14	0
COc1ccc(CNC(=O)NC2CCN(c3ccnc(Nc4cc(OC)c(OC)c(OC)c4)n3)C2)cc1 (stereo not drawn) [GSK1379748]	3	0	0	0	8	20	0	0	0	91.8	0	27	9	0	0	0	0	0	0	0
CCn1c(-c2cccnc2O)nc2cnccc21 [SB-736715]	0	0	0	0	0	0	6	0	0	0	9	0	25	0	0	0	0	0	0	0
CC(=O)Nc1nc2cnc(Nc3cc(NC(=O)c4cccc(CCC#N)c4)ccc3C)nc2s1	16	6	27	10	16	6	24	14	19	45	6	7	14	0	21	4	3	3	0	0
Cl.NC(=O)c1cccc(Nc2nccc(Nc3ccc(Oc4cccc(Cl)c4)c(Cl)c3)n2)c1 [GW659008]	3	0	0	3	19	0	0	0	16	68	79	82	55	3	0	15	0	61	0	19
Cc1cccc(-c2cc(Nc3ccncc3)c3ccccc3n2)n1 [GSK223675]	0	0	0	0	0	4	0	0	0	25	0	0	26	0	0	0	25	0	0	13
O=C(Nc1n[nH]c2cc(-c3cccc(F)c3F)ccc12)C1CC1 [SB-733894]	1	0	0	0	0	0	20	10	62	31	0	0	27	0	0	0	0	11	28	5
CS(=O)(=O)c1ccc(-c2nc3n(c2-c2ccncc2)CCC3)cc1 [SKF-105942]	20	0	8	10	13	8	9	14	32	0	32	0	0	0	0	0	100	0	0	18
CN(C)CCN(C)C(=O)c1cc(-c2ccncc2)c(-c2ccc(Cl)c(O)c2)o1.Cl.Cl [SB-710397]	6	0	8	13	16	8	12	11	5	5	53	26	33	2	0	0	0	0	0	0
Fc1cccc(COc2nnc(-c3ccc4c(c3)CCO4)o2)c1	0	0	11	14	16	20	0	20	16	0	3	13	0	0	13	0	0	8	0	15
Cc1cccc(-c2nc(C)cc(Nc3ccncc3)n2)n1 [GSK257997]	2	0	2	7	8	23	0	5	5	0	28	0	30	0	0	19	100	0	0	4
Cc1c(O)cccc1Nc1ccnc2ccc(C(F)(F)F)cc12.Cl [GW466413]	0	0	14	0	8	9	0	54	20	0	35	17	0	0	0	0	0	0	8	0
Fc1cc(Cl)ccc1Nc1ccnc2cc(I)ccc12 [GW551191]	13	0	34	6	44	32	25	17	15	53	32	31	30	0	0	5	24	0	0	2
COc1cccc(NC(=O)NC2CCN(c3ccnc(Nc4ccc(F)cc4)n3)C2)c1 (stereo not drawn) [GSK1379721]	0	0	0	0	3	17	0	0	0	33	28	0	7	0	0	0	21	0	0	19
Cc1cccc(-c2nc(Nc3ccncc3)c3ccccc3n2)n1 [GW855857]	18	0	0	0	7	3	16	11	26	0	7	43	0	0	9	0	7	30	17	0
C[C@@H]1CCCCN1c1cc(-c2ccc3c(N)n[nH]c3c2)nc(N)n1 [GSK2258759]	2	0	1	0	3	12	0	7	15	14	18	0	12	8	0	5	0	0	0	0
COc1ccccc1CNC(=O)c1cc(C(=O)c2ccccc2C)c[nH]1 [GSK364507]	5	0	0	8	19	25	0	6	20	11	21	0	30	0	2	4	13	0	0	0
COc1cc2ncnc(Nc3ccc4nc(-c5ccccc5)[nH]c4c3)c2cc1OC.Cl [GW282450]	0	0	0	0	0	38	1	3	22	18	23	0	33	0	0	0	0	0	0	4
